Sampled rows, rich in hits. Any-hit rate of the full collection: about 3.1%.
uPA generation: blocks generation of uPA at the cell surface. Potency, µM (top dose mostly 38.3 µM), for the others: at the highest dose activity change, negative = inhibition, most hits filed as inhibitors. AID 540303. 330,000 tested, 0.31% active. cell surface uPA generation assay, qHTS; active = well fitted inhibition curve with a large enough effect; inconclusive = small, poorly fitted or top-dose-only effect; inactive = no such curve, though single readings can be large or run the other way; tested in mouse RAW 264.7 cells; note: potency is the fitted concentration of half-maximal effect; % is set by controls: 0 for no effect and ±100 for the full control effect; nearly all actives have a fitted effect of over 55% in size
TSG101-PTAP inh: blocks PTAP/TSG101 interaction to inhibit HIV-1 budding. Q99816. Fluorescence polarization, FITC-PTAP peptide / Tsg101 binding. Potency, µM (highest dose often 115 µM), inactives show top-dose activity change, negative = inhibition, actives largely listed as inhibitors. 340,000 tested, under 10 active. AID 493005; active = well fitted inhibition curve with a large enough effect in the main read-out, with a control signal flat, not every such curve was filed as active; inconclusive = small, poorly fitted or top-dose-only effect, or effect the other way, or a change in a side signal; inactive = no such curve, though single readings can be large or run the other way; note: potency is the fitted concentration of half-maximal effect; % of control where 0% means no effect
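Fluorescence anisotropy tracks displacement of a FITC-tagged PTAP peptide (50 nM) from the Tsg101 binding domain (10 uM), following a 20 min room-temperature incubation at pH 7.5.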
TSHR antag: antagonists of human thyroid stimulating hormone receptor; P16473; TSHR-expressing cells, TSH-stimulated cAMP HTRF, 2 h; active compounds read low; activity change, negative = inhibition, % at 11.5 µM; 330,000 tested, 0.2% active; AID 504810;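 active = activity change below a set negative limit, meaning inhibition stronger than a set level, cut at about -70% in these data; inconclusive = activity change between two set negative limits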; note: % is set by controls: 0 for no effect and ±100 for the full control effect
Target sequence (P16473 whole entry, looked up): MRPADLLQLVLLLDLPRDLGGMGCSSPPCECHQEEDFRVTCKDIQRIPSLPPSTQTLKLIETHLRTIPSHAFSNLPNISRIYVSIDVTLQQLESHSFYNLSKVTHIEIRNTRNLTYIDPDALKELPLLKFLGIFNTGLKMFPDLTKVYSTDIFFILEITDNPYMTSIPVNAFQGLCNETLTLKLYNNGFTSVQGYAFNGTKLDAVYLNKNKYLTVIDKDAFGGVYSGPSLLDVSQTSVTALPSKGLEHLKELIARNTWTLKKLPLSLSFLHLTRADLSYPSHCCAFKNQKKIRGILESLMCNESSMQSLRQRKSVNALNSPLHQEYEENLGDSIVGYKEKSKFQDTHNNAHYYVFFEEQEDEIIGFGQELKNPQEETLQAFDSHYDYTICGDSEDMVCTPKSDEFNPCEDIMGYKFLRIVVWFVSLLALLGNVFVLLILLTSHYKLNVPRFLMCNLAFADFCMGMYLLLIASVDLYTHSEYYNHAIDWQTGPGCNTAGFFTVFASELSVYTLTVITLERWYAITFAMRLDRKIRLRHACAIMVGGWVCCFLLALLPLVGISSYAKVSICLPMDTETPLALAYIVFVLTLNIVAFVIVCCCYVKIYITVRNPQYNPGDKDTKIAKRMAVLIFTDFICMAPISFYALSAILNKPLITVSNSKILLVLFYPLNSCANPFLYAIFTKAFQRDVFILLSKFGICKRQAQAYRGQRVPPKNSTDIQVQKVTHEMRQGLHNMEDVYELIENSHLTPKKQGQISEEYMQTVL
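Antagonism was scored as loss of TSH-driven cAMP in TSHR cells, stimulated with 4nM TSH (EC80) for 2 hours at 37 deg C and detected by homogeneous HTRF competition immunoassay.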
VDR inh: blocks the human vitamin D receptor | Potency, µM, without a hit: max response, negative = inhibition, usual class: inhibitors | P11473 | AID 504847 | VDR-SRC2-3 peptide fluorescence polarization, 2 h | 400,000 tested, 0.93% active; note: potency is the fitted concentration of half-maximal effect; % is set by controls: 0 for no effect and ±100 for the full control effect
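Compounds are added to VDR with labelled SRC2-3 coactivator peptide and held 2 h at room temperature. Inhibition of the VDR–peptide interaction is then read as a change in fluorescence polarization.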
PLK1 PBD inh: PLK1 (human) polo-box domain binding inhibition | P53350 | Plk1 PBD binding of FITC phosphopeptide, fluorescence polarization | Potency, µM, for inactives: max response, negative = inhibition, most hits filed as inhibitors | 360,000 tested, 2.8% active | AID 720504; note: potency is the fitted concentration of half-maximal effect; series mostly up to about 57 µM; % is set by controls: 0 for no effect and ±100 for the full control effect; nearly all actives have a fitted effect of over 65% in size
* hit, by the source's call; ? = inconclusive; / = no result given; ! = a repeat was not active. Unless noted, calls come from the whole dose curve; as a rule, active = well fitted curve in the direction sought with a large enough effect; inconclusive = small, poorly fitted or top-dose-only effect, or another doubt; inactive = no such curve, though single readings can be large; an effect the other way counts as inactive or inconclusive.

SMILES	uPA generation	TSG101-PTAP inh	TSHR antag	VDR inh	PLK1 PBD inh
Cc1ccc(N2C(=O)CS(=O)(=O)C23C(=O)Nc2ccccc23)cc1C (stereo not drawn)	/	/	/	3.7%	/
Cc1ccccc1CNS(=O)(=O)c1c(C(=O)N2CCCC2)c(C)n(C)c1C	5.1%	0.1%	-5.6	-21.0%	?
Cc1cc(NC(=O)CSc2ccc(F)cc2)no1	-14.5%	-2.1%	-3.3	-19.4%	-1.5%
CO[C@H]1/C=C/O[C@@]2(C)Oc3c(C)c(O)c4c(O)c(c5c(c4c3C2=O)NC2(CCN(CC(C)C)CC2)N=5)=NC(=O)/C(C)=C\C=C\[C@H](C)[C@H](O)[C@@H](C)[C@@H](O)[C@@H](C)[C@H](OC(C)=O)[C@@H]1C	-13.7%	1.6%	/	39.8µM*!	-7.6%
CC(C)(C)OC(=O)N1CCC(c2c(C(=O)NCCc3ccccc3)cnn2-c2ccc(F)cc2)CC1	/	/	/	4.5%	/
O=C(NNc1ccc(Cl)cc1)c1c(F)cccc1Cl	1.0%	1.2%	-0.5	-6.9%	-15.3%
Cc1cc2cc(C=C(C#N)C#N)c(Cl)nc2cc1C	-9.8%	-1.5%	-6.8	50.1µM*	?
CC(C(=O)Nc1ccc(O)cc1C(=O)O)N1C(=O)/C(=C\c2cccs2)SC1=S (stereo not drawn)	2.9%	-6.8%	8.9	44.7µM*	6.7µM*
Cc1ccc(-n2nc3c(=O)n(CC(=O)NCCC(C)C)nc(C)c3c2C)cc1	/	/	/	8.2%	/
CN(C)C(=O)c1cc(C(=O)c2ccccc2C(F)(F)F)c[nH]1	2.0%	-3.0%	4.3	-2.3%	26.7µM*
CC(C)N(C(=O)[C@H]1C[C@H](CC(=O)NC(C)(C)C)C(=O)N2CCc3c([nH]c4cc(-c5ccco5)ccc34)[C@]12C)C(C)C	?	-6.4%	1.4	?	21.2µM*
CC(=O)OC[C@@]1(O)C[C@]23CCC4c5ccoc5CC[C@@]4(C)C2CCC1C3 (stereo partly drawn)	/	/	/	-3.0%	/
O=C(/C=C/c1ccccc1)NC(=O)c1ccccc1O	-26.7%	-1.4%	5.6	-10.7%	-10.2%
COC(=O)c1ccc(-n2cc(-c3ccc(OC)cc3)[nH]c2=S)cc1	11.9%	-12.4%	-6.4	-16.9%	6.7µM*
Cc1cccc(C(=O)Oc2c(Br)cc(Br)cc2/C=N/NC(=O)c2ccncc2)c1	/	1.3%	-4.5	?	29.9µM*
O=C(Oc1ccc2c3c(c(=O)oc2c1)CCCC3)c1ccco1	2.3%	-8.7%	4.1	-13.7%	23.8µM*
CC(=O)N1CCOc2ccc(S(=O)(=O)NC[C@H]3O[C@@H](n4ccc(N)nc4=O)[C@H](O)[C@@H]3O)cc21	/	/	/	/	-10.3%
O=C(Nc1sc2c(c1C(=O)O)CCC2)c1ccccc1	-2.0%	-0.3%	-26.1	7.8%	?
Cc1cc(NC(=O)CSc2nnnn2-c2ccc(C(C)C)cc2)no1	0.9%	5.2%	-5.0	-29.7%	26.7µM*
c1ccc2c(-c3ccc4nncn4c3)cncc2c1	/	/	/	/	-3.8%
Cc1ccc2c(=O)cc(C(=O)Nc3sc4c(c3C(=O)NCc3ccco3)CCCC4)oc2c1C	/	/	/	-9.4%	/
O=C(Nc1ccccc1)c1ccc2snnc2c1	-3.1%	-0.8%	-10.2	?	26.7µM*
CC1=C/C(=N\OS(=O)(=O)c2ccccc2)C(C)=CC1=O	-13.6%	0.5%	-84.2*	-17.3%	-13.0%
COc1ccc(Cl)cc1NC(=S)NCCN1CCOCC1	-0.4%	-3.4%	0.6	-10.5%	-9.7%
COc1cccc(N2CCN(c3ccc4nnc(CCC(=O)Nc5cccc(C(C)=O)c5)n4n3)CC2)c1	0.3%	-2.8%	-6.0	?	21.2µM*
CC(C)CCN(Cc1ccco1)C(=O)c1cc2c(Cl)nc3ccccc3c2s1	/	/	/	-16.3%	/
COc1ccccc1N1CCN(CC2CN3C(=O)N(C)c4ccccc4C3=N2)CC1 (stereo not drawn)	/	/	/	2.8%	/

Bioassay records: PubChem, National Center for Advancing Translational Sciences (NCATS)
